# Hits are enriched below; roughly 6.5% of the tested compounds scored in any of these assays.
# Vaccinia Venus: vaccinia inhibition (Venus reporter) | Vaccinia virus Venus reporter expression, fluorescence | Potency, µM (highest dose often 36.5 µM), without a hit: top-dose activity change, negative = inhibition, most hits filed as inhibitors | 330,000 tested, 0.46% active; calls by dose curve; tested in A549 cells; further: potency means the concentration at half of the fitted maximal effect; nearly all actives have a fitted effect of over 30% in size
# FMDV inh: foot and mouth disease virus antiviral activity; AID 1159524; FMDV antiviral cell-based qHTS; Potency, µM (series often up to 57.9 µM), without a hit: at the top dose activity change, negative = inhibition, hits mostly inhibitors; 410,000 tested, 1.2% active; calls by dose curve; tested in HEK293T cells; further: read-out not given here; potency means the concentration at half of the fitted maximal effect; nearly all actives have a fitted effect of over 45% in size
# VACV mCherry inh: inhibitors of vaccinia virus infection (mCherry reporter signal); Vaccinia virus mCherry reporter infection, fluorescence; Potency, µM (highest dose often 36.5 µM), without a hit: top-dose activity change, negative = inhibition, actives largely listed as inhibitors; 310,000 tested, 0.63% active; calls by dose curve; tested in A549 cells; further: potency means the concentration at half of the fitted maximal effect; nearly all actives have a fitted effect of over 35% in size
# Lassa entry inh: blocks Lassa virus binding to or entry into cells. Lassa virus pseudotype entry inhibition, cell reporter. Potency, µM (top dose mostly 37.9 µM), inactives show at the highest dose activity change, negative = inhibition, actives largely listed as inhibitors. 300,000 tested, 1.2% active. AID 540256; calls by dose curve; tested in HEK293 cells; further: potency means the concentration at half of the fitted maximal effect; nearly all actives have a fitted effect of over 50% in size
# MARV entry inh: blocks Marburg virus binding to or entry into cells | 300,000 tested, 1.8% active | AID 540276 | Potency, µM (highest dose often 37.8 µM), for inactives: at the top dose activity change, negative = inhibition, hits mostly inhibitors | Marburg virus pseudotyped entry inhibition, cell reporter; calls by dose curve; tested in HEK293 cells; further: potency means the concentration at half of the fitted maximal effect
# HCMV inh: inhibitors of human cytomegalovirus. activity change, negative = inhibition, % at 57.5 µM. HFF cells, HCMV-luciferase reporter, 72 h; stronger effect = lower value. 410,000 tested, 4.5% active; in the data active means activity change below about -60%; inconclusive means no clear call, values can overlap the other calls; inactive means above about -39%
#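 Inhibition of viral replication was scored as loss of reporter luminescence in HFFs infected with HCMV-luciferase (MOI 1 PFU/cell) for 72 h; compounds tested at 2 doses, normalized to buffer and Salinomycin controls.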
# * marks the source's active call; other numbers are inactive results; i = inactive; ? = inconclusive; . = no result shown; + = active, no number; [ ] = another dose, or the depositor's remark. On the % scale 0 is the no-effect control and ±100 the full control effect.
SMILES,Vaccinia Venus,FMDV inh,VACV mCherry inh,Lassa entry inh,MARV entry inh,HCMV inh
Cc1ccc(N(CC(=O)NCC2CCCO2)S(=O)(=O)c2ccccc2)c(C)c1 (stereo not given),-25%,5%,-18%,?,?,?
COc1ccc(C2=Nn3c(nnc3-c3ccccc3Cl)SC2)cc1OC1CCCC1,.,32µM*,.,.,.,-94*
Cc1ccc(NC(=O)c2oc3ccc(S(=O)(=O)N4CCC5(CC4)OCCO5)cc3c2C)cc1Cl,-10%,-23%,-3%,4%[46.1 µM],.,-19
COc1ccc(-n2c(CN3CCOCC3)nc3ccc([N+](=O)[O-])cc3c2=O)c(OC)c1,1%,-7%,-19%,30%[46.1 µM],19%[46.1 µM],51
CN(C)CCNC(=O)C(=O)c1c(-c2ccccc2)cc2ccccn12,-9%,-6%,-9%,3%,-5%[46.1 µM],-40
CN(C)S(=O)(=O)N1CCC(Oc2cccc(C(=O)N3CCCCCCC3)c2)CC1,-18%,?,-19%,11µM*,-1%,.
COc1ccc(-n2c(-c3ccc(Cl)cc3)cc3c2CC(C)(C)CC3=O)c(OC)c1,?,-27%,-20%,-6%[46.1 µM],?,-35
CN(C)c1ccc(CCc2ccnc3ccccc23)cc1,-17%,.,10%,.,.,.
CCOc1ccc2c(c1)C(C)=CC(C)(C)N2,-7%,0%,-2%,.,.,-17
COc1cccc2sc(N3CCN(C(=O)CCS(=O)(=O)c4ccc(F)cc4)CC3)nc12,-27%,20µM*,-25%,?,.,-88*
Cc1ccc(Nc2nc(NCc3ccco3)nc3nccnc23)cc1C,-11%,.,-15%,.,.,.
Cc1ccc(S(=O)(=O)CC(=O)Nc2sc3c(c2C(N)=O)CCCC3)cc1,-8%,2%,i,-3%[46.1 µM],.,+
Cc1ccn2c(Nc3ccccc3C)c(-c3ccncc3)nc2c1,-24%,?,?,18%[46.1 µM],3%[46.1 µM],-67*
Cc1ccnc(NC(=O)c2ccc(OCC3CCCO3)cc2)c1 (stereo not given),-10%,16µM*,-12%,6.3µM*,3.5µM*,4
COc1ccc(C(=O)/C=C/C(=O)N(CC(=O)NC2CCCCC2)Cc2ccccc2OC)c(O)c1,-24%,7.9µM*,?,?,?,-97*
O=C(c1ccco1)N1CCN(c2ncnc3scc(-c4cccs4)c23)CC1,.,22µM*,.,?,-8%,?
CCCc1nc2ccccc2c(C(=O)OCC(=O)Nc2cccc(S(=O)(=O)N3CCOCC3)c2)c1CC,.,-1%,.,18µM*,?,0
Cc1cccc(CN2C(=O)N(c3ccc(C(C)C)cc3)S(=O)(=O)c3ccccc32)c1,-4%,-5%,-8%,?,.,-69*
O=C(Nc1sc2c(c1C(=O)O)CCCC2)c1cccs1,.,14%,.,?,9.2µM*,26
O=[N+]([O-])c1cc(O)c2ncccc2c1,1µM*,-22%,1µM*,?,?,-97*
Cc1cc(C(=O)NN=C2CC(=O)CC(C)(C)C2)c(C)o1,-3%,1%,i,2%,?,-20
Cc1ccc(-c2ccc(/C=C3\SC(N4CCOCC4)=NC3=O)o2)cc1,?,-14%,?,?,?,-4
CN(NC(=O)c1ccc(Cl)cc1)c1nc(-c2ccccc2)nnc1C(F)(F)F,-12%,32µM*,-8%,-16%,?,-105*
O=C(COc1ccc(Br)cc1CO)Nc1ccc(S(=O)(=O)N2CCCC2)cc1,-26%,35µM*,-14%,0%,?,?
CCOC(=O)/C=C/[C@@H](CC(C)C)NC(=O)C(F)(F)F,.,.,.,.,.,-4
SMILES,Vaccinia Venus,FMDV inh,VACV mCherry inh,Lassa entry inh,MARV entry inh,HCMV inh
CC(=O)Nc1ccc(C(=O)NNC(=O)c2cccs2)cc1,-7%,9%,i,4%,11%[46.1 µM],-67*
O=C1CCc2cc(S(=O)(=O)N3CCC(C(=O)NCCC4=CCCCC4)CC3)ccc2N1,-9%,-13%,-13%,.,.,-99*
Cc1nc(SCC(=O)NCCc2ccccc2)c2c(=O)n(C)c(=O)n(C)c2n1,-5%,-5%,i,-1%,13%,6
Cc1cccc(OCCC(=O)Nc2ccc(C)c(S(=O)(=O)N3CCCCC3)c2)c1,?,-9%,?,?,?,-64*
C/C(=N\Nc1cccc2cccnc12)c1ccccn1,-10%,-77%,i,?,?,196
C=C1C=C(C(F)F)n2ncc(C(=O)NCCc3ccc(Cl)cc3)c2N1,-8%,.,9%,.,.,.
Cc1ccc(C)c(-c2cc(C(=O)Nc3cccc(C(=O)O)c3)c3ccccc3n2)c1,-7%,21%,-4%,19%,12%[46.1 µM],-15
COc1ccc(-c2nc(SCC(=O)Nc3ccc4c(c3)OCCO4)c(-c3ccc(C)cc3)[nH]2)cc1OC,-29%,-5%,-25%,?,?,3
COc1ccc(NS(=O)(=O)c2cc(N/C(=N\S(=O)(=O)c3ccccc3)c3ccc(F)cc3)ccc2Cl)cc1,?,38%,-21%,?,12µM*,-30
COc1cc(OC)cc(C(=O)Nc2nc(-c3nnn(-c4ccc(C)cc4)c3C)ns2)c1,?,?,?,-3%[46.1 µM],.,-106*
Cc1ccc[n+](C(C)C(=O)c2ccc(-c3ccccc3)cc2)c1 (stereo not given),-29%,-28%,-5%,?,?,-98*
CCN1CCN(CC2COc3ccccc3O2)CC1 (stereo not given),.,-11%,.,.,.,-64*
CC1CC(C)CN(c2ncc3c(n2)CC(c2ccccc2Cl)CC3=O)C1 (stereo not given),8%,?,.,10µM*,?,-5
COc1ccc(-n2c(=O)cnc3cnc(OC)nc32)cc1,.,-14%,.,.,.,.
C=CC1=C2C=C(C3CC3)N(CCOC)C=C2C(=O)C(C)(OC(=O)c2ccco2)C1=O (stereo not given),.,.,.,.,-2%[14.2 µM],.
COc1ccc2cc3c(N)nn(C(=O)C4CCC(C(C)(C)C)CC4)c3nc2c1 (stereo not given),14µM*,-22%,?,7%,10%,-79*
CCc1ccccc1N(C)C(=O)c1cn(-c2cccc(OC)c2)c(=O)c2ccccc12,-13%,-8%,-9%,10%[46.1 µM],.,?
COC(=O)[C@@H]1[C@@H](CO)[C@@H]2Cn3c(ccc(Br)c3=O)[C@@H]2N1C(=O)Cc1cccnc1,.,.,.,.,.,-5
CCOC(=O)C1CCCN(C(=O)c2ccc3c(c2)sc2nc(-c4ccc(C)cc4C)cn23)C1 (stereo not given),-10%,?,-6%,1%[46.1 µM],.,.
CCOC(=O)Cn1cc(C=C2C(=O)N(C)C(=O)N(C)C2=O)c2ccccc21,3%,-15%,-18%,-11%,-16%[46.1 µM],36
OC1(c2ccc(Cl)c(C(F)(F)F)c2)CCN(CCCC(c2ccc(F)cc2)c2ccc(F)cc2)CC1,.,.,.,.,.,-99*
CN(C)CC/C=C1\c2ccccc2Sc2ccc(Cl)cc21,?,-23%,?,?,?,-7
COc1ccc(CC(NC(C)=O)C(=O)NC2CCN(S(=O)(=O)c3ccc(NC(C)=O)cc3)CC2)cc1 (stereo not given),-17%,32%,-16%,20%[46.1 µM],?,-3
Cc1c(C=O)ccc(N(C)C)c1C,-9%,.,38%,.,.,.
CCOc1ccc(-n2nc3ccc(NC(=O)c4ccc5c(c4)OCCO5)cc3n2)cc1,-12%,.,-13%,?,?,-71*
O=C(CCSc1ccccc1)NCC1CCCO1 (stereo not given),-6%,35%,-9%,4%,5%,-18

# Bioassay records deposited in PubChem by National Center for Advancing Translational Sciences (NCATS).
